# Rows were chosen to be rich in hits. Some 2.5% of all compounds tested hit in one or more screens of this group.
# MEKK3 PB1 HTS – modulators of MEKK3-MEK5 PB1 binding, primary screen, biochemical, wildtype MEKK3, multiplex bead flow cytometry, Alexa488-MEK5; Mitogen-activated protein kinase kinase kinase 3 (Homo sapiens), Q99759; bead-based flow cytometry, Alexa488-MEK5 binding to MEKK3; actives lie on both sides; 0 = blocked by unlabeled MEK5, 100 = vehicle; binding response (% of control), % at 10 µM; hit rate 1.4% among 290,000;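 active means binding response more than 3 SD above or below the average of its plate-row segment, actives on both sides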;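 further: Alexa488 bead fluorescence after subtracting the streptavidin-only scavenger bead signal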
# Target sequence (Q99759 whole entry, looked up): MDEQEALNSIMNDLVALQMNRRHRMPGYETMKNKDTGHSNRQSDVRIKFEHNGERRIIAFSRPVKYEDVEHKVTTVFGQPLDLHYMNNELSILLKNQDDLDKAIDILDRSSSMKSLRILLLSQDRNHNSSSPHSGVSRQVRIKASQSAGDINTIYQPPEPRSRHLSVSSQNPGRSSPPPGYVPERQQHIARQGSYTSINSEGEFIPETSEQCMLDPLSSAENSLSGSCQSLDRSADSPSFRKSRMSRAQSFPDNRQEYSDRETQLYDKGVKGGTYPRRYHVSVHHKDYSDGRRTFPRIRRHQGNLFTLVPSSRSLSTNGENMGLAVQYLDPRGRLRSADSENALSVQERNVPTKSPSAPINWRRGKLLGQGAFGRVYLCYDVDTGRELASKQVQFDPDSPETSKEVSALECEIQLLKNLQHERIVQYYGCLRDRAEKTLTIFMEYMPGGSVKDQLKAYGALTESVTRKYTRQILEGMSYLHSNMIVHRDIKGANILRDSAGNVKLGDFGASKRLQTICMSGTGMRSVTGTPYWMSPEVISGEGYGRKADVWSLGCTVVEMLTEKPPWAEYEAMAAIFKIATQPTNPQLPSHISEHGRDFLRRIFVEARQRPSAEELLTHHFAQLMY
# MEKK2 mut-MEK5 – MEK5 binding signal on mutant MEKK2 PB1, primary screen, biochemical, multiplex bead flow cytometry, Alexa488-MEK5. Alexa488-MEK5 binding to MEKK2 mutant. percent response, % at 10 µM. hit rate 0.35% among 290,000; in the data active means percent response above about 24%, passing the limit was not always enough
# MEKK2 WT-MEK5 – modulators of MEK5 binding to wildtype MEKK2, primary screen, biochemical, multiplex bead flow cytometry, Alexa488-MEK5 | Mitogen-activated protein kinase kinase kinase 2 (Homo sapiens), Q9Y2U5 | Alexa488-MEK5 binding to MEKK2 WT; actives lie on both sides | binding response (% of control), % at 10 µM | hit rate 1.1% among 290,000; in the data active means binding response below about 67% or above about 130%
# GRK2 inh – compounds blocking aptamer binding on GRK2 – biochemical, human GRK2, bead flow cytometry, HTS, primary screen | inhibition of aptamer binding, % at 10 µM | FAM-aptamer displacement from GRK2 | AID 488847, 2010 | Beta-adrenergic receptor kinase 1 (Homo sapiens), P25098 | hit rate 0.59% among 330,000;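 active means inhibition of aptamer binding above 40%, roughly 3 SD of noise, on plates passing a quality check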;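 further: median bead fluorescence of bound FAM aptamer so fluorescent compounds give negative values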
# MEKK2wt confirm – modulators of MEK5 binding to wildtype MEKK2, confirmation, biochemical, single concentration, multiplex bead flow cytometry. binding response (% of control), % at 10 µM. Alexa488-MEK5 binding to MEKK2 WT; actives lie on both sides. shares compounds with MEKK3 PB1 HTS. hit rate 2.4% among 5,900; in the data active means binding response below about 16% or above about 210%; inactive means in between
# MEKK2mut confirm – mutant MEKK2 PB1-MEK5 binding signal retest – biochemical, single concentration, multiplex bead flow cytometry, confirmation; shares compounds with MEKK3 PB1 HTS; Alexa488-MEK5 binding to MEKK2 mutant; percent response, % at 10 µM; hit rate 2% among 5,900; in the data active means percent response mostly above about 71%, no sharp cut-off; inactive means mostly below about 38%;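 further: higher means compound restores mutant binding toward wildtype level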
# MEKK3 confirm – MEKK3 wild-type PB1 binding to MEK5, inhibitors, confirmation, biochemical, bead multiplex flow cytometry, single concentration, wildtype; shares compounds with MEKK3 PB1 HTS; Alexa488-MEK5 binding to MEKK3; hits give low values; binding response (% of control), % at 10 µM; hit rate 1.8% among 5,900;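 active means binding response below 72% of control, or above a set upper limit, though filed actives all read lower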;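 further: 100% = DMSO only wells and 0% = binding blocked by excess unlabeled MEK5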
# * = called active by the depositor; · = no result given; [ ] = dose if it differs, or a comment.
SMILES,MEKK3 PB1 HTS,MEKK2 mut-MEK5,MEKK2 WT-MEK5,GRK2 inh,MEKK2wt confirm,MEKK2mut confirm,MEKK3 confirm
COc1ccc(C(=O)Nc2cc(C(C)=O)c(C)oc2=O)cc1,103.0,-1.0,98.0,2.0,·,·,·
O=C(Nc1cccc(C(F)(F)F)c1)C(SCCO)c1ccccc1 (stereo not drawn),131.0*,0.0,105.0,0.0,53.0,-28.0,59.0*
Cc1ccc2oc(=O)n(CC(=O)OCCC(C)C)c2c1,74.0*[inhibitor],-3.0,71.0,0.0,102.0,-4.0,101.0
COc1ccc(N(C(=O)CNC(=O)c2cccs2)C(C(=O)NCC2CCCO2)c2ccccc2)cc1OC (stereo not drawn),96.0,-11.0,85.0,0.0,·,·,·
Cc1ccc(CN2CCN(CC(=O)N=Nc3c(O)[nH]c4ccccc34)CC2)cc1,96.0,7.0,89.0,0.0,·,·,·
COc1ccccc1CNC(=O)CN(c1cccc([N+](=O)[O-])c1)S(C)(=O)=O,1.0*[inhibitor],-22.0,-2.0*[inhibitor],0.0,96.0,-11.0,97.0
CCOC(=O)N1CCN(C(=O)C(=O)N/N=C/c2ccc(OC)cc2OC)CC1,98.0,-1.0,104.0,2.0,·,·,·
O=C(O)CCC(=O)N1CCN(c2cccc(Cl)c2)CC1,94.0,0.0,90.0,3.0,·,·,·
C/C(=N\Nc1nc(C)cc(-c2ccccc2)n1)c1ccccc1,95.0,1.0,106.0,0.0,·,·,·
NS(=O)(=O)c1ccc(NC(=O)c2c(Cl)cccc2Cl)cc1,88.0,-2.0,90.0,0.0,·,·,·
COc1ccc(C2c3ccc4ccccc4c3Oc3ncn(CCO)c(=N)c32)cc1 (stereo not drawn),115.0,20.0,151.0*,0.0,143.0,27.0,95.0
CCOC(=O)c1c(C)n(-c2ccc(C)cc2)c2ccc(OCC(O)CN3CCN(C)CC3)cc12 (stereo not drawn),104.0,104.0*,289.0*,·,214.0*,71.0*,112.0
CCC(C)(C)n1nnnc1C(c1ccncc1)N1CCN(c2cccc(OC)c2)CC1 (stereo not drawn),87.0,-4.0,98.0,3.0,·,·,·
CC(=O)Nc1ccc(N=Cc2c(O)c(C(=O)Nc3ccccc3)cc3ccccc23)cc1,76.0,20.0,10.0*[inhibitor],0.0,87.0,-10.0,101.0
O=C(O)CCn1c(SCc2ccccc2)nc2ccccc21,0.0*[inhibitor],-21.0,0.0*[inhibitor],0.0,98.0,-6.0,98.0
COc1ccccc1NC(=O)COC(=O)C1CCCC1,·,·,·,3.0,·,·,·
CCOC(=O)C(NC(=O)c1ccccc1)(OCc1ccccc1)C(F)(F)F (stereo not drawn),159.0*,4.0,106.0,4.0,104.0,-1.0,108.0
CCCCCCOC(=O)C(C#N)c1nc2ccccc2nc1N1CCN(CC)CC1 (stereo not drawn),104.0,30.0,158.0*,3.0,145.0,21.0,101.0
O=C1NN(c2ccccc2)C(=O)/C1=C\c1ccccc1OCC(=O)N1CCOCC1,105.0,2.0,107.0,0.0,·,·,·
CN(C)CCNC(=O)c1sc2nc(-c3ccccc3)cc(C(F)(F)F)c2c1N,109.0,14.0,158.0*,13.0,139.0,18.0,100.0
O=S(=O)(Cc1ccccc1)N1CCC(N2CCN(c3ccccc3)CC2)CC1,133.0*,5.0,117.0,0.0,111.0,4.0,104.0
Cc1c(NC(=O)/C(=C/c2cccs2)NC(=O)c2ccccc2)c(=O)n(-c2ccccc2)n1C,100.0,0.0,93.0,0.0,·,·,·
COc1ccc(NC(=O)Nc2ccc3c(c2)C(=O)N([C@H](C)CO)C[C@H](C)[C@@H](CN(C)C(=O)Nc2ccc(OC)cc2)O3)cc1,·,·,·,4.0,·,·,·
O=C(CN1C(=O)CSC1=O)Nc1ccccc1F,101.0,3.0,100.0,0.0,·,·,·
C=CCc1c(C)nc2c(OC)cccc2c1Cl,131.0*,-1.0,111.0,1.0,103.0,-2.0,100.0
SMILES,MEKK3 PB1 HTS,MEKK2 mut-MEK5,MEKK2 WT-MEK5,GRK2 inh,MEKK2wt confirm,MEKK2mut confirm,MEKK3 confirm
COc1ccc(C(=O)Cn2nc(CNc3ccc(Br)cc3)[n+]3c2CCCCC3)cc1,103.0,5.0,150.0*,0.0,148.0,20.0,107.0
CCN(CCNC(=O)C1CCN(Cc2nc(-c3cccc(Cl)c3)oc2C)CC1)c1ccccc1,109.0,20.0,188.0*,0.0,138.0,15.0,101.0
O=C(Nc1ccc(F)cc1)Oc1ccc[nH]c1=O,96.0,5.0,100.0,2.0,·,·,·
Brc1ccc2[nH]c3c(N4CCc5ccccc5C4)ncnc3c2c1,104.0,35.0,150.0*,0.0,127.0,2.0,104.0
O=C(Nc1nnc(-c2ccccc2F)s1)C1CCN(S(=O)(=O)c2ccc(Cl)cc2)CC1,96.0,1.0,101.0,2.0,·,·,·
COC(=O)c1c(C)oc(C)c1S(=O)(=O)NC(C)(C)C,95.0,0.0,97.0,0.0,·,·,·
O=C(c1ccccc1)N1CCSC1=S,103.0,-3.0,97.0,1.0,·,·,·
C/C(=C\c1ccccc1)CN1CCC(C(=O)N2CCCCC2)CC1,138.0*,3.0,109.0,0.0,104.0,4.0,102.0
COc1cc(C(C)=O)ccc1OCCCN1CCC(Cc2ccccc2)CC1,106.0,4.0,115.0,0.0,·,·,·
COc1ccc(CN(C2CCCCC2C)S(=O)(=O)c2ccc(S(=O)(=O)N(C)C)cc2)cc1OC (stereo not drawn),137.0*,0.0,98.0,8.0,99.0,8.0,104.0
CS(=O)(=O)Nc1ccc(C2=NN(S(C)(=O)=O)C(c3ccc4nccnc4c3)C2)cc1 (stereo not drawn),3.0*[inhibitor],·,·,0.0,70.0,-6.0,73.0
Cc1nnc(SCc2cccc3ccccc23)n(N)c1=O,97.0,9.0,96.0,0.0,·,·,·
CCN(CC)CCN(C(=O)c1ccc(C(=O)c2ccccc2)cc1)c1nc2cc3c(cc2s1)OCO3,110.0,31.0*,157.0*,0.0,151.0,22.0,110.0
CCOc1ccc(C(=O)COC(=O)c2cccc(-n3cnnn3)c2)cc1,97.0,5.0,103.0,3.0,·,·,·
Cc1ccc(NC(=O)CN(C)C(=O)CN2C(=O)NC(C)(c3ccccc3)C2=O)cc1 (stereo not drawn),79.0*[inhibitor],-5.0,91.0,0.0,101.0,3.0,101.0
CCOC(=O)c1c(NC(=O)CN2CCOCC2)sc2c1CCCC2=O,99.0,2.0,97.0,3.0,·,·,·
C=CCn1c(SCC(=O)NC2CCCCC2)nnc1-c1ccc(OC)cc1,82.0,-3.0,87.0,0.0,·,·,·

# Source: PubChem BioAssay (NMMLSC)
